An excerpt weighted towards active compounds, which were near 7% of everything screened.
JMJD2A Tudor – blocks the human JMJD2A Tudor domain. Potency, µM (highest dose often 114 µM), without a hit: at the top dose activity change, negative = inhibition, usual class: inhibitors. AlphaScreen JMJD2A-Tudor / H3K4me3 peptide binding. O75164. hit rate 4.4% among 390,000; also: potency is read from the fitted curve at half-maximal effect; % is scaled to controls: 0 for no effect and ±100 for the full control effect; nearly all actives have a fitted effect of over 50% in size
Target sequence (O75164 whole entry, looked up, the tested form may be a part): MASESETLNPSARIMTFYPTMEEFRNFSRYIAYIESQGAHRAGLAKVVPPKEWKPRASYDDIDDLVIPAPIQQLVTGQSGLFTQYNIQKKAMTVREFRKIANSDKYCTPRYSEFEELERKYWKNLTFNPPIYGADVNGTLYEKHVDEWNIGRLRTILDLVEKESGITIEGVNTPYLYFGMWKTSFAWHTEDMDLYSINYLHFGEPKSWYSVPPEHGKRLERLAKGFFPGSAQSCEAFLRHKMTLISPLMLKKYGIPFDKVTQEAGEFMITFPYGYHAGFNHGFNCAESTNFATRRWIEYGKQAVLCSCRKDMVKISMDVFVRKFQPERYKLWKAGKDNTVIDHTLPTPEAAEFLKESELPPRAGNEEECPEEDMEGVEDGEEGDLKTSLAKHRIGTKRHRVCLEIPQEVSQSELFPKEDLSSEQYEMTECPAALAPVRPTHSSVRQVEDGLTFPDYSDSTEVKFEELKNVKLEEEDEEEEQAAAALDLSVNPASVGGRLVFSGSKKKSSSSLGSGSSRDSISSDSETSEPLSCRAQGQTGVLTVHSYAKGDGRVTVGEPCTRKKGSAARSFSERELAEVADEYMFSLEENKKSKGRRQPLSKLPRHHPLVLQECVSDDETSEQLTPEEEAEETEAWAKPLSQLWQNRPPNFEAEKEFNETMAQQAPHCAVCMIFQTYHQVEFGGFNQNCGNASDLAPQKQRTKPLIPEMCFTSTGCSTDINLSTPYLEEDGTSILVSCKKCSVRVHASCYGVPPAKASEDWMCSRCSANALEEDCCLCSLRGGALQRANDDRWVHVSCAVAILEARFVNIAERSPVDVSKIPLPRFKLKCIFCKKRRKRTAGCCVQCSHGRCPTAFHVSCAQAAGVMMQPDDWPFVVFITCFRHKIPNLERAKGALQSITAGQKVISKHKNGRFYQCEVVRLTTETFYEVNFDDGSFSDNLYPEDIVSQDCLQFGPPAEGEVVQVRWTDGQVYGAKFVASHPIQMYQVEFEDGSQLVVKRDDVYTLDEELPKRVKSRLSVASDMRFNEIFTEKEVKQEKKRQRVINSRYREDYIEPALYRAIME
BAZ2B block – BAZ2B (human) inhibition | AlphaScreen BAZ2B-H3K14Ac peptide displacement | Potency, µM (top dose mostly 114 µM), inactives show top-dose activity change, negative = inhibition, most hits filed as inhibitors | hit rate 4.4% among 360,000; also: potency is read from the fitted curve at half-maximal effect; % is scaled to controls: 0 for no effect and ±100 for the full control effect; nearly all actives have a fitted effect of over 60% in size
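BAZ2B (50 nM) with biotin-H3(5-23)K14Ac peptide (50 nM) in PBS pH 7.4, 0.01% Tween-20, preformed 30 min, then compound 30 min at room temperature; top concentration 110uM. AlphaScreen streptavidin donor/nickel chelate acceptor beads (10 ug/mL final), 20 min dark, signal read.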
PI5P4Ka inh – inhibitors of human PI5P4K alpha; hit rate 1.2% among 330,000; AID 652105; PI5P4Kalpha enzyme, ADP-Glo luminescence, 60 min; stronger effect = lower value; max response, %; P48426; active = max response of -50% or lower; inconclusive = between -30% and -50%; inactive = -30% or higher; also: value at the top dose of about 77 µM; % is scaled to controls: 0 for no effect and ±100 for the full control effect
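Enzyme plus substrate dispensed, test compounds pinned in, then ATP (5 microM final) added. After 60 min at RT, ADP-Glo reagent 1 for 45 min and reagent 2 for 30 min preceded luminescence imaging.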
HP1b chromo inh – HP1-beta chromodomain-methylated histone interaction inhibition; AID 540317; P83916; hit rate 0.56% among 390,000; Potency, µM (doses to about 114 µM), for the others: at the top dose activity change, negative = inhibition, actives largely listed as inhibitors; AlphaScreen HP1-beta / biotin-H3K9me3 peptide binding; also: potency is read from the fitted curve at half-maximal effect; nearly all actives have a fitted effect of over 70% in size
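AlphaScreen: HP1-beta (50 nM) preformed 30 min with biotin-H3(1-18)K9me3 peptide (50 nM) in PBS pH 7.4, 0.01% Tween-20. Compound added for 30 min at RT, then streptavidin donor/nickel chelate acceptor beads (10 ug/mL) for 30 min.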
PLK1 PBD inh – inhibitors of human PLK1 polo-box domain binding. P53350. hit rate 2.8% among 360,000. Potency, µM, without a hit: max response, negative = inhibition, hits mostly inhibitors. Plk1 PBD binding of FITC phosphopeptide, fluorescence polarization; also: potency is read from the fitted curve at half-maximal effect; series mostly up to about 57 µM; % is scaled to controls: 0 for no effect and ±100 for the full control effect; nearly all actives have a fitted effect of over 65% in size
KAT2A inh – GCN5L2 (KAT2A) acetyltransferase inhibition. Q92830. GCN5L2 HAT assay, ThioGlo1 CoA-SH fluorescence. Potency, µM (top dose mostly 58.9 µM), for inactives: top-dose activity change, negative = inhibition, usual class: inhibitors. hit rate 0.21% among 390,000. AID 504327; also: potency is read from the fitted curve at half-maximal effect; % is scaled to controls: 0 for no effect and ±100 for the full control effect
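Preincubate 20nM GCN5L2 with compound 15 min, RT → add 50uM ThioGlo1 + 75uM H3(1-25) + 70uM acetyl-CoA → read fluorescence 0 and 20 min. Primary qHTS; fluorescent artifacts likely.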
Numbers without * were called inactive; ? = inconclusive; · = not tested or not shown; ! = not active in a repeat; [ ] = another dose, or the depositor's remark. Unless noted, calls follow the shape of the dose curve; as a rule, active = well fitted curve in the direction sought with a large enough effect; inconclusive = small, poorly fitted or top-dose-only effect, or another doubt; inactive = no such curve, though single readings can be large; an effect the other way counts as inactive or inconclusive.

SMILES	JMJD2A Tudor	BAZ2B block	PI5P4Ka inh	HP1b chromo inh	PLK1 PBD inh	KAT2A inh
CC(=NNc1nc2ccccc2s1)c1ncccn1	45µM*	·	2	-28%	-7%	·
CC(=O)C(C(c1ccccc1)N1CCOCC1)N1CCOCC1 (configuration not stated)	-22%	·	-3	-23%	-10%	·
O=C(CSc1nnc(CNC(=O)c2ccc(F)cc2)o1)Nc1nccs1	-35%	79µM*	8	35%	?	-2%
CCCc1c2c(cc3c(=O)cc(C(=O)OCC)oc13)CCCC2	?	15%	-9	29%	21µM*	-6%
COc1ccc(C2c3c(oc4ccccc4c3=O)C(=O)N2CCN2CCOCC2)cc1OC (configuration not stated)	2%	·	0	14%	-3%	·
Cc1cccc(CSc2ncccc2C(=O)O)c1	50µM*	-28%	5	42%	-1%	-20%
Fc1ccc(-[n+]2nc(Nc3ccccc3)sc2-c2ccc(OCc3ccccc3)cc2)cc1	89µM*	?	-15	12%	-9%	2%
COC(=O)NC(=S)Nc1ccc(Oc2ccc(Cl)cc2)c(Cl)c1	-22%	4%	·	18%	-10%	0%
COC(=O)CCS(=O)(=O)c1nc(-c2ccccc2)cc(C(F)(F)F)n1	-1%	2%	·	57%	21µM*	6%
Cc1cccc(N2CCN(CC(=O)N(C3CCCC3)C3CCS(=O)(=O)C3)CC2)c1C (configuration not stated)	-7%	6%	3	28%	-1%	-2%
COc1ccc(-c2cc3c(=O)n(CC(=O)Nc4ccccc4C(F)(F)F)ccn3n2)cc1OC	-6%	-11%	·	46%	·	-7%
Cc1ccc(S(=O)(=O)NNc2c3ccccc3nc3ccc(Cl)cc23)cc1	·	·	-3	·	-12%	·
CC1(c2nc3ccccc3[nH]2)c2ccccc2C(=O)N1Cc1ccccc1 (configuration not stated)	·	·	-8	·	-10%	·
COc1ccc(SCCN2CC[C@@H](C(C)(C)C)CCC2=O)cc1	-14%	8%	0	50%	-29%	-2%
O=C(O)CSc1nnc(-c2ccccc2)c(-c2ccccc2)n1	-16%[11.4 µM]	-5%	-27	3%	9.5µM*	3%
COc1ccc(S(=O)(=O)Oc2c(OC)cc(C(=S)N3CCOCC3)cc2OC)cc1	-29%	-23%	-5	-19%	27µM*	-9%
CCn1cc(C(=O)N2CCN(c3ccccc3F)CC2)c(=O)c2cc(S(=O)(=O)N(C)C3CCCCC3)ccc21	-25%	·	·	6%	·	-8%
O=C(Nc1ncccc1O)c1ccc(OCC2CCCO2)cc1 (configuration not stated)	-24%	79µM*	-15	39%	-9%	-5%
N#Cc1nc(-c2cccc3ccccc23)oc1N1CCCCC1	-5%	-4%	1	1%	-1%	-3%
COc1ccc(OCc2nc3ccc(S(=O)(=O)Nc4ccccc4Cl)cc3[nH]2)cc1	40µM*	-19%	-27	0%	-15%	22%
CCOC(=O)c1c(OCC)[nH]c2c1cc(O)c1ccccc12	50µM*	50µM*	·	?	?	-13%
S=c1ccss1	·	·	·	·	·	25µM*
COc1ccc(Cc2n[nH]c(=S)n2-c2ccc3c(c2)OCCO3)cc1	6.3µM*	-23%	-3	13%	-2%	-4%
CCOCCCNC(=O)Nc1cc(C(=O)NCc2ccc(C(C)C)cc2)ccc1N1CCCC1	?	-39%	·	-19%	·	-19%
Cc1ccc(NC(=O)CSc2nc3c(c(=O)[nH]2)CCC3)c(C)c1	0%	-16%	-5	60%	1%	?
SMILES	JMJD2A Tudor	BAZ2B block	PI5P4Ka inh	HP1b chromo inh	PLK1 PBD inh	KAT2A inh
O=C(Nc1nnc(S(=O)(=O)N2CCCCC2)s1)c1ccc(Cl)cc1	1%	?	-22	42%	-11%	11µM*!
O=C(CSc1n[nH]c(-c2ccco2)n1)Nc1ccc(F)cc1	-18%	-4%	1	-6%	-9%	1%
O=C1/C(=C\c2ccco2)SC(=S)N1c1ccc(O)cc1	?	35µM*	-11	-31%	-9%	-6%
Cc1ccc([N+](=O)[O-])c(NC2OC(CO)C(O)C2O)c1 (configuration not stated)	-7%	-2%	-3	18%	-17%	-14%
O=C1c2ccc([N+](=O)[O-])cc2C(=O)N1c1ccc([N+](=O)[O-])cn1	-20%	·	0	41%	-8%	·
COC(=O)CCC(=O)OC1(C)C(=O)C2=CN(C(CO)CO)C(c3ccc(OC)cc3)=CC2=C(Br)C1=O (configuration not stated)	·	?	·	·	·	-13%
COc1cc(-c2ccccc2)nc2ccccc12	55%	53%	7	104%	0%	-3%
CCCn1c(SCC(=O)Nc2cc(S(=O)(=O)N3CCOCC3)ccc2OC)n[nH]c1=O	-6%	-24%	-12	-6%	30µM*	-4%
Cc1ccccc1NC(=S)/C(=C(\[O-])c1cc(C)n(Cc2ccccc2Cl)c1C)[n+]1ccccc1	35µM*	40µM*	-12	?	?	-2%
CN1C(=O)/C(=N\OC(=O)c2ccccc2Cl)c2ccccc21	-9%	?	-2	49%	2.7µM*	-1%
C[C@@H]1CCC2[C@](C)(CO)[C@@H](O)CC[C@]2(C)[C@@]12CCC(CO)(CCO)O2 (some centres not stated)	-6%	-3%	1	21%	27µM*	0%
COCC(=O)N1CCC(Oc2ccc(C(=O)NCCc3ccncc3)cc2)CC1	1%	-31%	-3	13%	-6%	1%
Cc1cc2cc(CNC(=O)Nc3ccccc3)ccc2n1C	?	4%	·	?	-9%	-7%
COCCCNC(=O)C1Cc2cc(S(=O)(=O)N3CCCC3)ccc2N1C(C)=O (configuration not stated)	?	-10%	-20	2%	21µM*	3%
